The record followed here is PubChem BioAssay (NCATS).

Inconclusive results are not listed. A call without a number means that no potency is given here. Active and inactive are the calls of the source. Calls follow the shape of the dose curve; as a rule, active = well fitted inhibition curve with a large enough effect; inconclusive = small, poorly fitted or top-dose-only effect; inactive = flat fitted curve, though single readings scatter.
Potency is read from the fitted curve at half-maximal effect.

The nature of this assay: P-glycoprotein substrates identified in KB-8-5-11 adenocarcinoma cell line, qHTS therapeutic library screen (AID 1346987). Also: nearly all actives have a fitted effect of over 65% in size. The conditions noted are these: KB-8-5-11 (P-gp overexpressing) viability, CellTiter-Glo, 72 h; series mostly up to 44.5 µM. Summed up:
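KB-8-5-11: colchicine-selected sub-line of KB-3-1 over-expressing P-gp; assay medium lacked colchicine. 72 h drug exposure at 37 degree C, CellTiter-Glo.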
In general terms: In qHTS, concentration-response curves come from the screen itself.
Take `C=C(C(=O)O)[C@@H]1CC=C(CCC(C)=O)[C@@H](C)CC1`: the Potency entry was “inactive”.
On to `COC(=O)CC[C@@H](C)C1CCC2C3CCC4C[C@H](OC(C)=O)CCC4(C)C3C[C@H](O)C21C` (some centres undefined), for which the Potency entry was “inactive”.
With `COC1CC/C=C(\C)C(=O)Nc2cc(O)cc(c2)CC(C)CC(OC)C(O)C(C)/C=C(\C)C1OC(N)=O` (centres undefined) the entry was “inactive”; with `CC[C@H]1OC(=O)[C@H](C)[C@@H](O[C@H]2C[C@@](C)(OC)[C@@H](O)[C@H](C)O2)[C@H](C)[C@@H](O[C@H]2O[C@H](C)C[C@H](N(C)C)[C@H]2O)[C@](C)(O)C[C@@H](C)C(=O)[C@H](C)[C@@H](O)[C@]1(C)O`, “inactive”; with `CC1(C)C2CC[C@]3(C)[C@H](C(=O)C=C4[C@@H]5C[C@@](C)(C(=O)O)CC[C@]5(C)CC[C@]43C)[C@@]2(C)CC[C@@H]1O[C@H]1O[C@H](C(=O)O)[C@@H](O)[C@H](O)[C@H]1O[C@@H]1O[C@H](C(=O)O)[C@@H](O)[C@H](O)[C@H]1O` (some centres undefined), “inactive”.
For `Cn1ncc2cc(-c3cnc(N)c(Cl)c3N3CCC4(CCNC4=O)CC3)ccc21`, the Potency result was “inactive”.
With `Nc1nc2c(nc(Br)n2[C@@H]2O[C@@H]3COP(=O)(O)O[C@H]3[C@H]2O)c(=O)[nH]1`, the Potency entry was “inactive”.
With `CCOc1ccc(-n2c([C@@H](C)N(Cc3cccnc3)C(=O)Cc3ccc(OC(F)(F)F)cc3)nc3ncccc3c2=O)cc1` the entry was “inactive”.
In the case of `CC1CC(=O)C2=C(C1)C1OC1C1(O)C2C(=O)c2cccc(O)c2C1O` (centres undefined) it was “inactive”; in that of `COc1ccc(CNCC(O)COc2ccc3[nH]c(=O)ccc3c2)cc1OC` (centres undefined), “inactive”.
Consider `O=C1O[C@@H]2[C@@H](O)[C@H](O)O[C@@H]2[C@H]1O`, for which the Potency result is “inactive”.
With `COc1cc2[nH]c(C)c(CCN3CCN(c4ccccc4)CC3)c2cc1OC` the entry was “inactive”; with `Cc1ccc(C)c(-c2cc(C(F)(F)F)nn2-c2ccc(S(N)(=O)=O)cc2)c1`, 23.1 µM (active).
With `CS(=O)(=O)Nc1cc2occ(NC=O)c(=O)c2cc1Oc1ccccc1` the entry was “inactive”.
`CNS(=O)(=O)c1ccccc1Nc1nc(Nc2ccc(N3CCN(C)CC3)cc2OC)ncc1Br`: the Potency was 2.06 µM (active).
As for `CC(O)(C(=O)C1CC1(CO)COC1OC(CO)C(O)C(O)C1O)C1C(O)CC2C3CC=C4CC(O)CC(O)C4(C)C3C(O)CC21C` (centres undefined), the Potency is 0.611 µM (active).
In the case of `CCOC(=O)c1cnc2ccc(-c3cncc(NS(=O)(=O)c4ccccc4)c3)cn12`, the Potency was 4.11 µM (active).
For `CCCCCCOC(=O)/N=C(\N)c1ccc(NCc2nc3cc(C(=O)N(CCC(=O)OCC)c4ccccn4)ccc3n2C)cc1`, the Potency result is “inactive”.
As for `C=C1CC[C@@H](O)[C@]2(C)CC[C@H]3C(=C)C(=O)O[C@@H]3[C@@H]12`, the Potency result was “inactive”.
For the compound `O=P(O)(O)C(Sc1ccc(Cl)cc1)P(=O)(O)O`, the Potency result was “inactive”.
In the case of `O=C(NCCO)c1cccc(-c2cc(Nc3ccc(OC(F)(F)F)cc3)ncn2)c1` it was “inactive”.
Regarding `CCn1c(-c2nonc2N)nc2c(C#CCO)ncc(OCCCN)c21`, the Potency entry is “inactive”.
As for `CC(C)(C)C1CCN(C(=O)n2ncc(C(O)(c3ccccc3)c3ccccc3)n2)CC1`, the Potency is 20.6 µM (active).
In the case of `C=CC(C)(C)c1[nH]c2ccccc2c1C[C@@H]1NC(=O)[C@H](C)NC1=O` it was “inactive”; in that of `COCc1c(Cl)ccc2c1CC[C@H]2c1ncc[nH]1`, “inactive”.
In the case of `CC1=CC2/C=C(\C)CCC(O)C/C=C/C(=O)OC23C(=O)NC(CC(C)C)C3C1C` (centres undefined) it was “inactive”; in that of `CC1OC(=O)C[C@@H]2C(C(=O)O)=CO[C@@H](O[C@H]3O[C@H](CO)[C@@H](O)[C@H](O)[C@H]3O)[C@H]12` (some centres undefined), “inactive”.
In the case of `CC(=O)Nc1cccc(-c2csc(Nc3cc(C)ccn3)n2)c1`, the Potency result is “inactive”.
For `NCCCC[C@H](NC(=O)[C@@H]1CCCN1C(=O)[C@@H]1CSSC[C@H](N)C(=O)N[C@@H](Cc2ccc(O)cc2)C(=O)N[C@@H](Cc2ccccc2)C(=O)N[C@@H](CCC(N)=O)C(=O)N[C@@H](CC(N)=O)C(=O)N1)C(=O)NCC(N)=O`, the Potency entry was “inactive”.
In the case of `CC(=O)O[C@H]1CC[C@@]2(C)C(=CC[C@H]3[C@@H]4CC[C@H](C(C)=O)[C@@]4(C)CC[C@@H]32)C1` it was “inactive”.
Consider `CC(C)(Cc1ccccc1)NCC(O)c1ccc(O)c(NS(C)(=O)=O)c1` (centres undefined), for which the Potency entry was “inactive”.
For `O=C1c2ccc(Nc3ccc(F)cc3F)cc2CCc2ccc(OCC(O)CO)cc21` (centres undefined), the Potency is 14.6 µM (active).
Take `OC1CCC(Nc2nc(-c3ccccc3)nc3[nH]ccc23)CC1` (centres undefined): the Potency result is “inactive”.
In the case of `Cc1cnn(-c2ccccc2)c1NC(=O)COCc1ccccc1` it was “inactive”.
